From PubChem BioAssay come the findings set out here.

Inconclusive results are not listed. Active and inactive are the calls of the source. Cut-off read from the data, not from the text of the source, unless noted: active = inhibition above about 80%; inactive = the rest.

Test [1] can be described thus: growth inhibition of DIPG glioma cells, dose response, cell-based, JHH-DIPG-1, MIPE4.0, CellTiter-Glo, qHTS (AID 1347062; cut-off not given, nearly all actives have AC50 up to about 27 µM). Particulars: JHH-DIPG-1 viability, CellTiter-Glo ATP luminescence.
A short description of test [2]: growth inhibition of DIPG glioma cells, dose response, cell-based, SU-DIPG-XIII, MIPE5.0, CellTiter-Glo, qHTS (AID 1347064; cut-off not given, nearly all actives have AC50 up to about 23 µM). The note with it: SU-DIPG-XIII viability, CellTiter-Glo ATP luminescence.
A short description of test [3]: viability loss in pontine glioma line – cell-based, SU-DIPG-XXV, MIPE5.0, CellTiter-Glo, qHTS, dose response (AID 1347065; cut-off not given, nearly all actives have AC50 up to about 26 µM;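 note: cells exposed to compound for 48 hours before ATP readout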). Particulars: CellTiter-Glo ATP luminescence. A general note: In ATP-based viability assays light output follows the ATP content of the culture.
The nature of test [4]: JHH-DIPG-1 glioma cell viability, MIPE5.0 library, CellTiter-Glo luminescence, qHTS (AID 1347067; cut-off not given, nearly all actives have AC50 up to about 26 µM;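 note: cells exposed to compound for 48 hours before readout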). The note with it: JHH-DIPG-1 glioma viability, CellTiter-Glo ATP luminescence.
The nature of test [5]: SU-DIPG-XXV glioma cell viability, MIPE5.0 library, qHTS (AID 1347068; cut-off not given, nearly all actives have IC50 up to about 30 µM).
Test [6] can be described thus: LFS_MB_1R medulloblastoma cell growth inhibition, synergistic combos for chromothripsis tumors, cisplatin or BGB combos (AID 1671452).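 Note: cells exposed for 96 hours before readout.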 Particulars: LFS_MB_1R medulloblastoma cells, stronger effect = higher value.
Test [7] in a line: CRL2098 osteosarcoma cell growth inhibition, synergistic combos for chromothripsis tumors, BGB or cisplatin IC20 combos (AID 1671454).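 Note: cells exposed for 96 h before readout; 0% = vehicle DMSO and 100% = killing by high DMSO.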 Particulars: CRL2098 osteosarcoma cells, drug combinations, stronger effect = higher value.
A short description of test [8]: HD-MB03 medulloblastoma cell growth inhibition, synergistic combos for chromothripsis tumors, BGB or cisplatin IC20 combos (AID 1671455; in the data active = inhibition above about 83%;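 note: 0% = vehicle DMSO and 100% = high DMSO as cytotoxic control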). Particulars: HD-MB03 medulloblastoma cells, stronger effect = higher value.
Test [9] in a line: UWB1.289 ovarian carcinoma cell growth inhibition, synergistic combos for chromothripsis tumors, BGB or cisplatin combos (AID 1671456).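 Note: cells exposed to compound for four days; 0% = vehicle DMSO and 100% = killing by high DMSO.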 Particulars: UWB1.289 ovarian carcinoma cells, stronger effect = higher value.
Test [10] is described as follows: LFS_MB_2R medulloblastoma cell growth inhibition, synergistic combos for chromothripsis tumors, cisplatin combos (AID 1671457).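 Note: cells exposed to compound for four days before readout.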 The note with it: LFS_MB_2R medulloblastoma cells, stronger effect = higher value.
The nature of test [11]: UWB1.289_BRCA1 ovarian cancer growth, cell-based, BGB or cisplatin combinations (AID 1671459). Particulars: UWB1.289 BRCA1 ovarian carcinoma, drug combinations, stronger effect = higher value.
Test [12] in a line: human astrocyte viability loss, single and combined drugs, cytotoxicity control for chromothriptic childhood tumor combination screen, cell-based, BGB or cisplatin IC20 combos (AID 1671460).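 Note: cells exposed to compounds for 96 hours before viability readout; 0% = vehicle and 100% = killing control.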 The note with it: Human astrocytes, drug combinations, stronger effect = higher value.
Test [13] is described as follows: growth inhibition of BT084 medulloblastoma cells, cell-based, ICGC_MB145, cisplatin and BGB IC40 combos (AID 1671461).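 Note: cells exposed to drugs for 96 hours; 0% = vehicle DMSO and 100% = high DMSO full killing control.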 Particulars: drug combinations, stronger effect = higher value.
A short description of test [14]: growth inhibition of RCMB18 medulloblastoma cells, cell-based, cisplatin and BGB IC40 combos (AID 1671462).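 Note: cells exposed to compound for four days.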 The note with it: stronger effect = higher value.
Test [15] in a line: growth inhibition of CRL1545 osteosarcoma cells, cell-based, cisplatin and BGB IC20 combos (AID 1671464).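 Note: cells exposed to compound for 96 hours before readout; 0% = vehicle DMSO and 100% = high DMSO killing control.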 Particulars: stronger effect = higher value.
A short description of test [16]: growth inhibition of DIPG glioma cells, dose response, cell-based, SU-DIPG-IV, MIPE4.0, CellTiter-Glo, qHTS (AID 1347063; cut-off not given, nearly all actives have AC50 up to about 30 µM;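 note: compound exposure lasted 48 hours before the viability readout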). The note with it: SU-DIPG-IV viability, CellTiter-Glo ATP luminescence.
A short description of test [17]: SU-DIPG-VI glioma cell viability, MIPE4.0 library, CellTiter-Glo luminescence, qHTS (AID 1347066; cut-off not given, nearly all actives have AC50 up to about 30 µM;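 note: cells exposed to compound for 48 hours before readout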). Particulars: CellTiter-Glo ATP luminescence.
The nature of test [18]: viability rescue of complex I mutant cybrids, primary screen, cell-based, galactose medium, ATP luminescence (AID 1645843;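 active = z-score of at least 1.8 in each of two replicates, scored against plate mean and spread of sample wells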;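 note: positive z means more ATP and so rescue of galactose-driven cybrid death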). The note with it: complex I mutant cybrid cells, 72 h, stronger effect = higher value.
Test [19] has as its target ATP-dependent translocase ABCB1 (Homo sapiens) (UniProt P08183). Put plainly: MDR1 (ABCB1) efflux transporter inhibition, cell-based (AID 377; in the data active = fluorescence slope change above about 50%). The note with it: MDR1-expressing cells, fluorescent substrate accumulation slope; stronger effect = higher value; concentration not given here.
The target in test [20] is Mitogen-activated protein kinase 7 (Homo sapiens) (UniProt Q13164). Put plainly: ERK5 transactivation activators in reporter cells, primary screen, cell-based, HTS (AID 1508626;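 active = luciferase signal above three times the same-plate solvent-only control wells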;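 note: luciferase driven by Gal4-ERK5 fusion binding five Gal4 sites before minimal TATA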). The note with it: HeLa Gal4-ERK5 transactivation, 18 h, at 5 µM, stronger effect = higher value.
Sequence of Mitogen-activated protein kinase 7 (Homo sapiens) (Q13164 whole entry, looked up, the tested form may be a part): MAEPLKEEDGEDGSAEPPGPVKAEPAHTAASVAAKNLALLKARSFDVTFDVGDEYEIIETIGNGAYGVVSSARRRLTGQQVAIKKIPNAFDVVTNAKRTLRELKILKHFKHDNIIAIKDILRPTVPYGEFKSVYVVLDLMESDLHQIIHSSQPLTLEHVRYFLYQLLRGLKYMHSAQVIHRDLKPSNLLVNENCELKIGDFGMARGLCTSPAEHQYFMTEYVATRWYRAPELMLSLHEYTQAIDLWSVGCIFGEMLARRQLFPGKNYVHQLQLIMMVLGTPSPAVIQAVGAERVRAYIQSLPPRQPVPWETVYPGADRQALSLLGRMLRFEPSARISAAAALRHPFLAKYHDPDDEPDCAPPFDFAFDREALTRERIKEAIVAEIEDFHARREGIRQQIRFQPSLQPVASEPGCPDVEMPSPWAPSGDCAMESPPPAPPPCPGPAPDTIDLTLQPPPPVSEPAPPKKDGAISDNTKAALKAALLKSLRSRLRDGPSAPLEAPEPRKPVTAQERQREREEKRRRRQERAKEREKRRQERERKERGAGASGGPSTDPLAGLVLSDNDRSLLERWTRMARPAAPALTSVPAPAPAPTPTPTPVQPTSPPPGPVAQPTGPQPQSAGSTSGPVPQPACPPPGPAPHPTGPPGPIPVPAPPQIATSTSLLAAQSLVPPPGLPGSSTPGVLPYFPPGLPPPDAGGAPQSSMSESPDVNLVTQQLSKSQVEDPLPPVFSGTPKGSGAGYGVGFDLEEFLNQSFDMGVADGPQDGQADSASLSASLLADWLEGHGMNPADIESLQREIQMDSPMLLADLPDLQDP
[21] abbreviates: measured here: combination with BGB IC40, at 0.05 µM.
The mark [22] stands for this setting: measured here: combination with cisplatin, at 0.5 µM.
The mark [23] stands for this setting: measured here: combination with cisplatin, at 5 µM.
Where [24] appears, read: measured here: combination with BGB at IC20, at 0.5 µM.
[25] abbreviates: measured here: combination with cisplatin at IC20, at 0.5 µM.
The mark [26] stands for this setting: measured here: combo with BGB at IC20, at 0.5 µM.
The mark [27] stands for this setting: measured here: combo with cisplatin at IC20, at 0.5 µM.
Where [28] appears, read: measured here: inhibition with BGB combination, at 0.05 µM.
Where [29] appears, read: measured here: inhibition with cisplatin combination, at 0.05 µM.
[30] abbreviates: BGB combination, concentration series, at 5 µM.
Where [31] appears, read: cisplatin combination, concentration series, at 5 µM.
The mark [32] stands for this setting: measured here: combo with BGB IC20, at 0.5 µM.
The mark [33] stands for this setting: measured here: combo with cisplatin IC20, at 0.5 µM.
The mark [34] stands for this setting: cisplatin combination, at 0.5 µM.
Setting [35] is: measured here: BGB IC40 combination 0.05 uM, at 0.05 µM.
Setting [36] is: measured here: BGB IC40 combination, at 0.05 µM.
Where [37] appears, read: measured here: with BGB IC20 combination, at 0.5 µM.
[38] abbreviates: measured here: with cisplatin IC20 combination, at 0.5 µM.

Sequence of ATP-dependent translocase ABCB1 (Homo sapiens) (P08183 whole entry, looked up, the tested form may be a part): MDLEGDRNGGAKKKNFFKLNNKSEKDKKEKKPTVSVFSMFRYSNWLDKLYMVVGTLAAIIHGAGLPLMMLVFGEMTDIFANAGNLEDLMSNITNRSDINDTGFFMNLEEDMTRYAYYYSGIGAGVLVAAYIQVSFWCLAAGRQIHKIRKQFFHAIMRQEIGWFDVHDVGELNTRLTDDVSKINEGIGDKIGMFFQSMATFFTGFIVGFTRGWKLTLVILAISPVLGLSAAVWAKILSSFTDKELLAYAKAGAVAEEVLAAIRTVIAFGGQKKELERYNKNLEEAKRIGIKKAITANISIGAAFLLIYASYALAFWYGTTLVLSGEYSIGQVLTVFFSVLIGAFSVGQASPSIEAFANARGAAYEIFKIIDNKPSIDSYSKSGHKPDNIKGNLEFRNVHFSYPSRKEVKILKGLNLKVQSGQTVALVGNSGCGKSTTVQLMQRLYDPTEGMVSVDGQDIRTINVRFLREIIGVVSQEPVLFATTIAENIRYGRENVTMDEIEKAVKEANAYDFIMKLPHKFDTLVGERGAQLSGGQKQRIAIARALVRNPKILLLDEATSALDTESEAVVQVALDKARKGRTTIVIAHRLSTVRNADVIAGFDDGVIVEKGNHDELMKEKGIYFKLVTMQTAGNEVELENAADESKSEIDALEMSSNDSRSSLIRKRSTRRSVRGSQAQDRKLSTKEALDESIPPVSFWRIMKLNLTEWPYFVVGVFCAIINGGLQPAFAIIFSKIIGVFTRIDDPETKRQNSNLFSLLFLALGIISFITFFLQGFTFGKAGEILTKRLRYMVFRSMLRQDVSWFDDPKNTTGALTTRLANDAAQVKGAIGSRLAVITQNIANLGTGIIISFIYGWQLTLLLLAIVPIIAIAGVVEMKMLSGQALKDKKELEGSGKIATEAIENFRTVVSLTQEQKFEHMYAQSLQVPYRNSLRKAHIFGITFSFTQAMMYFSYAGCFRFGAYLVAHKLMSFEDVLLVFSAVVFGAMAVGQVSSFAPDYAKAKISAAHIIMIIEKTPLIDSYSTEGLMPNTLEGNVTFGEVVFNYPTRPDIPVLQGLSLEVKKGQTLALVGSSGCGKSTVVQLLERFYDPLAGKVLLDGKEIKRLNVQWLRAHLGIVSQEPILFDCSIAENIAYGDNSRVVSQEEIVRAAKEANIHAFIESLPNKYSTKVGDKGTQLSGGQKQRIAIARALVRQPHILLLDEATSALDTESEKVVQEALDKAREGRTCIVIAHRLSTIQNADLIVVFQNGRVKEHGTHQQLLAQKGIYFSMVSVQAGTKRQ

As to `CNC1CCCN(c2c(F)cc3c(=O)c(C(=O)O)cn(C4CC4)c3c2OC)C1` (stereo not given), the molecule was called inactive in test [1], in test [2], in test [3], in test [4] and in test [5]. Further, the inhibition – broadly, the drop in the measured response relative to a control, in per cent – in [6] (at 0.5 µM) is -44.6% (inactive); in test [6] (setting [21]) it was -12.2%; in test [6] (setting [22]), -60.6%; in test [6] (setting [23]), -26%; in [7] (at 0.5 µM) it was -81.1% (inactive); in test [7] (setting [24]), -82.3%. Also, the inhibition in [7] (setting [25]) is -105%; in [8] (at 0.5 µM), -11% (inactive); in test [8] (setting [26]), -20.4%; in [8] (setting [27]), -17.8%; in test [9] (at 0.5 µM) it was -14.8% (inactive); in [9] (setting [28]) it was -34.6%. For the same molecule, the inhibition in [9] (setting [29]) was 0.742%; in test [10] (at 0.5 µM), -13.2% (inactive); in test [10] (setting [22]) it was -14.1%; in test [10] (setting [23]), -12.8%; in test [11] (setting [30]), -8.91%; in test [11] (at 0.5 µM) it was -19.1% (inactive). The inhibition in test [11] (setting [31]) is -12.5%; in test [12] (at 0.5 µM) it was 2.51% (inactive); in test [12] (setting [32]) it was -0.992%; in [12] (setting [33]), -5.96%; in test [13] (at 0.5 µM) it was -3.94% (inactive); in test [13] (setting [34]) it was -12.4%. Moreover, the inhibition in test [13] (cisplatin combination, at 5 µM) was -20.7%; in test [13] (setting [35]), -4.46%; in test [13] (single agent, at 5 µM), -9.28%; in test [14] (at 0.5 µM) it was -11% (inactive); in test [14] (cisplatin combo, at 5 µM) it was -11%; in [14] (setting [36]) it was -0.266%. Moreover, the inhibition in [14] (setting [22]) is -4.57%; in test [14] (single agent, at 5 µM) it was -28%; in test [15] (at 0.5 µM) it was -47.5% (inactive); in test [15] (setting [37]) it was -52.5%; in test [15] (setting [38]), -45%; in test [15] (single agent, at 0.05 µM) it was 2.8%. Moreover, the inhibition in test [15] (single agent, at 5 µM) is -16.1%.
Take `O=C1Cc2cc(CCN3CCN(c4nsc5ccccc45)CC3)c(Cl)cc2N1`: the results for the AC50 in test [16] and in [17] were 26.4 µM (active) and 23.5 µM (active), respectively. Besides, the z-score in [18] was -0.165 (inactive).
Consider `NC(N)=NC(N)=NCCc1ccccc1`, for which the fluorescence slope change in test [19] is 100% (active). The molecule was classed as inactive in test [1], in test [16], in [2], in test [3], in test [17] and in test [4]. Also, the molecule was classed as inactive in [5]. The luciferase signal in test [20] was 40 AU (inactive). For the same molecule, the z-score in test [18] is -2.58 (inactive).
Regarding `CN1CCN(c2c(F)cc3c(=O)c(C(=O)O)cn4c3c2OCN4C)CC1`, the molecule was called inactive in [1], in test [16] and in [17]. The inhibition in test [6] (at 0.5 µM) is -24.2% (inactive); in [6] (setting [21]), -29.1%; in [6] (setting [22]), -7.67%; in test [6] (setting [23]) it was 23.6%; in [7] (at 0.5 µM), -52.3% (inactive); in test [7] (setting [24]) it was -51%. Also, the inhibition in test [7] (setting [25]) is -59.8%; in [8] (at 0.5 µM), -2.64% (inactive); in [8] (setting [26]), 4.92%; in test [8] (setting [27]) it was 0.073%; in test [9] (at 0.5 µM), -1.17% (inactive); in test [9] (setting [28]) it was -15.9%. Further, the inhibition in test [9] (setting [29]) is 9.55%; in test [10] (at 0.5 µM), -13.7% (inactive); in [10] (setting [22]) it was -20.3%; in test [10] (setting [23]), -60.6%; in test [11] (setting [30]) it was 1.13%; in [11] (at 0.5 µM) it was 0.06% (inactive). Moreover, the inhibition in test [11] (setting [31]) is 8.22%; in test [12] (at 0.5 µM), 6.55% (inactive); in test [12] (setting [32]), 4.16%; in test [12] (setting [33]) it was 12.5%; in test [13] (at 0.5 µM) it was -6.03% (inactive); in [13] (setting [34]) it was -9.98%. For the same molecule, the inhibition in test [13] (cisplatin combination, at 5 µM) was 4.69%; in test [13] (setting [35]), 6.42%; in test [13] (single agent, at 5 µM), -5.93%; in [14] (at 0.5 µM), -12.6% (inactive); in test [14] (cisplatin combo, at 5 µM) it was -14.3%; in test [14] (setting [36]), -20.1%. Besides, the inhibition is -5.19% in test [14] (setting [22]); -1.41% in test [14] (single agent, at 5 µM); -1.5% (inactive) in test [15] (at 0.5 µM); -0.247% in [15] (setting [37]); -4.44% in [15] (setting [38]); -8.36% in [15] (single agent, at 0.05 µM). Further, the inhibition in test [15] (single agent, at 5 µM) is 2.43%.
